In PubChem BioAssay (NCATS):
Records with an inconclusive call do not appear. The source made the active and inactive calls. The call rests on the fitted dose curve; in most records, active means well fitted inhibition curve with a large enough effect; inconclusive means small, poorly fitted or top-dose-only effect; inactive means no such curve, though single readings can be large or run the other way.

The molecules below were run against Cytochrome P450 3A7 (Homo sapiens) (UniProt P24462) (assay: Cytochrome P450 family 3 subfamily A member 7 (CYP3A7) small molecule antagonists: luciferase biochemical qHTS assay (AID 1963596; further: nearly all actives have a fitted effect of over 40% in size)). Conditions: P450-Glo CYP3A7 enzyme luminescence, 1 h; series mostly up to 57.4 µM; activity change, negative = inhibition: at the top concentration.
Chain of Cytochrome P450 3A7 (Homo sapiens) (P24462 whole entry, looked up): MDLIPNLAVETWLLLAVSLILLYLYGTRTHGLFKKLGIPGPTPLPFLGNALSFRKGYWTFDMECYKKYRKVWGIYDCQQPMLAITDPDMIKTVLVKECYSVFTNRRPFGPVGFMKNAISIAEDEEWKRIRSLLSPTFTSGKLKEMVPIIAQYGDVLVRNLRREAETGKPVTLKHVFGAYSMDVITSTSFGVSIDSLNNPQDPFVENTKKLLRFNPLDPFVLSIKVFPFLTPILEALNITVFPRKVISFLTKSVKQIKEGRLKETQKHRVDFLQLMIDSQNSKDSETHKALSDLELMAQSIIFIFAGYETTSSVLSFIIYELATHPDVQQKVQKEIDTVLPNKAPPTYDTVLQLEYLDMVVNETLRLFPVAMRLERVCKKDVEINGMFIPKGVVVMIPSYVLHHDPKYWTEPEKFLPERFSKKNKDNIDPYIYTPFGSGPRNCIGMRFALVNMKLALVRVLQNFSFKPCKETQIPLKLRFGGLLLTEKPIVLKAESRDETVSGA
Text: National Center for Advancing Translational Sciences [NCATS] Assay Overview: Cytochrome P450 (CYP) enzymes are membrane-bound hemeproteins that play a key role in metabolism of drugs and xenobiotics. The CYP3A subfamily is the most abundant, representing 30% of the total adult hepatic CYP content, whereas CYP3A7 is found predominantly in human fetal liver and accounts up to 50% of the total fetal hepatic CYP content. Testing the effect of chemicals on CYP isozymes is useful to minimize the adverse drug reactions and toxicities in the drug development process. Chemicals were tested for their effect on CYP enzyme activities by using P450-Glo (TM) screening systems (Promega Corporation, Madison, WI). These systems provide a luminescent method containing proluciferin substrates and are converted to luciferin products by CYP isozymes. The luciferin products formed are detected with a luciferin detection reagent, and the amount of light produced is proportional to CYP activity. P450-Glo (TM) CYP3A7 screening system (Catalog. No. V8812) was used to detect the compounds that interfere with CYP3A7 activity. The positive control compound used for CYP3A7 assay is ketoconazole (Sigma-Aldrich, St. Louis, MO).
Assay Protocol Summary: Two ul of enzyme-substrate mix was dispensed into medium binding white/solid 1536-well plates (Greiner Bio-One North America Inc., Monroe, NC) using a Flying Reagent Dispenser (FRD, Aurora Discovery, San Diego, CA). Compounds dissolved in DMSO, and positive control (ketoconazole) were transferred to the assay plates at 23 nl using a Pintool station (Wako, San Diego, CA). The assay plates were incubated at room temperature for 10 min. Then 2 ul of NADPH regeneration solution was added to each well of the assay plates using an FRD and incubated at room temperature for 1 h. The reaction was stopped by adding 4 ul of detection reagent using an FRD and after 20 min incubation at room temperature the luminescence signal was measured using a ViewLux plate reader (Perkin Elmer, Shelton, CT). Data were expressed as relative luminescence units.
On the % scale 0 is the no-effect control and ±100 the full control effect; potency means the concentration at half of the fitted maximal effect.

| SMILES | activity change, negative = inhibition | Potency |
| --- | --- | --- |
| Cc1c(Cl)cccc1S(=O)(=O)Nc1nc(CC(=O)N2CCN(C)CC2)cs1 | -29.7% (inactive) |  |
| COc1ccc2c3c1O[C@H]1[C@H](O)CC[C@H]4[C@@H](C2)N(C)CC[C@@]341 | -26.4% [at 115 µM] (inactive) |  |
| CN1C(=O)COc2c(C(=O)NC3CN4CCC3CC4)cc(Cl)cc21 (stereo not given) | -14.5% (inactive) |  |
| C[C@@H]1CN(C2CCC(C#N)(c3ccc(F)cc3)CC2)CC[C@]1(C(=O)O)c1ccccc1 (stereo not given in full) | 4% (inactive) |  |
| O=[As]O[As]=O (stereo not given) | 5.3% (inactive) |  |
| O=C1CC[C@@]2(O)[C@H]3Cc4ccc(O)c5c4[C@@]2(CCN3CC2CC2)[C@H]1O5 | -0.973% (inactive) |  |
| O=C(O)c1ccc(=O)[nH]c1 | 19.6% (inactive) |  |
| CCC1(c2ccccc2)CCC(=O)NC1=O (stereo not given) | 40.5% (inactive) |  |
| CN1C(=O)CCS(=O)(=O)C1c1ccc(Cl)cc1 (stereo not given) | -18.4% (inactive) |  |
| Nc1ccncc1 | -12.8% (inactive) |  |
| CCC(C(N)=O)N1CCCC1=O (stereo not given) | 7.55% (inactive) |  |
| CSCC[C@@H](NC(=O)[C@@H](Cc1ccccc1)NC(=O)CNC(=O)CNC(=O)[C@@H](N)Cc1ccc(O)cc1)C(=O)O | -30.1% (inactive) |  |
| Oc1c(Br)cc(Br)cc1Br | -28.1% (inactive) |  |
| CCC1(CC)C(=O)NC(=O)NC1=O | 0.41% (inactive) |  |
| CC(C)(C)NC[C@H](O)c1ccc(O)cc1Cl | -10.8% (inactive) |  |
| O=S(=O)(c1ccc(Cl)cc1)c1ccc(Cl)cc1 |  | 2020 nM (active) |
| CN1[C@@H]2CC[C@H]1CC(OC(=O)c1cc(Cl)cc(Cl)c1)C2 (stereo not given in full) | 4.29% (inactive) |  |
| O=[N+]([O-])c1c(Cl)c(Cl)cc(Cl)c1Cl | -1.95% [at 115 µM] (inactive) |  |
| CN(Cc1cccc(-c2ccncc2)c1)C(=O)Oc1ccc(-c2ccc(C(N)=O)cc2)cc1 | 0% (inactive) |  |
| CC(C)(O)C(Cl)(Cl)Cl | 25.7% (inactive) |  |

| SMILES | activity change, negative = inhibition | Potency |
| --- | --- | --- |
| C1CCC(NC2CCCCC2)CC1 | -1.45% (inactive) |  |
| C=CCN1CC[C@]23c4c5ccc(O)c4O[C@H]2C(=O)CC[C@@]3(O)[C@H]1C5 | -0.405% (inactive) |  |
| O=[N+]([O-])c1ccc([As](=O)(O)O)cc1 | -4.95% (inactive) |  |
| CCCCc1ccc(C(=O)O)nc1 | -0.905% (inactive) |  |
| Clc1ccccc1N1CCNCC1 | 3.32% (inactive) |  |
| ClCc1cccc(Cl)c1 | -0.971% (inactive) |  |
| O=C1CN=C(c2cccc(Br)c2)c2oc3ccccc3c2N1 | 22.9% (inactive) |  |
| CN(C(=O)Cc1ccccc1)C(CN1CCCC1)c1ccccc1 (stereo not given) | -14.4% (inactive) |  |
| COC(=O)c1ccccc1C(=O)OC | 0.312% (inactive) |  |
| C[C@@H](N)[C@@H](O)c1ccccc1 | -14% (inactive) |  |
| CCOc1cc(C=O)ccc1O | -14.2% (inactive) |  |
| NC(=O)OCCCc1ccccc1 | -12.8% (inactive) |  |
| CCS(=O)(=O)C(C)(C)S(=O)(=O)CC | -13.3% (inactive) |  |
| CCCN1CCC[C@@H]2Cc3[nH]ncc3C[C@H]21 | -1.14% (inactive) |  |
| COc1cc(N2CCN(C)CC2)ccc1N | -30.7% (inactive) |  |
| CC(CC(C(N)=O)(c1ccccc1)c1ccccc1)N(C)C (stereo not given) | -1.42% (inactive) |  |
| Cc1ccc(Cl)c(O)c1 | -13.8% (inactive) |  |
| Oc1ccccc1-c1ccccc1 | -16.5% (inactive) |  |
| Nc1ccc([N+](=O)[O-])cc1 | -0.109% [at 115 µM] (inactive) |  |
| CC[N+]1(CCOC(=O)C(O)(c2ccccc2)c2ccccc2)CCCCC1 | -27.8% (inactive) |  |
